Measurements published in PubChem BioAssay (EPA / NIEHS).
Inconclusive results are not listed. The source made the active and inactive calls. Rule for the calls, unless noted: active = hit-call score of the fitted dose curve at least 0.9, where 1 is the maximum; inactive = score below 0.9.

Key:
[1] = CCTE_Simmons_MITO_basal_resp_rate: CCTE's HepG2 Seahorse XF Respirometric Screening Assay at Basal Respiratory State, Simmons Lab (AID 2284001); conditions: actives raise or lower the signal
Method in brief: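 Basal-phase OCR in HepG2 cells, read at 6-min intervals across a 72-min run, with test compound injected at 125 nM–100 uM final (7 points). Fitted both directions against DMSO; three biological replicates per concentration.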

[2] = CCTE_Simmons_MITO_max_resp_rate: CCTE's HepG2 Seahorse XF Respirometric Screening Assay at Maximal Respiratory State [uncoupled], Simmons Lab (AID 2284002); conditions: actives raise or lower the signal
Method in brief: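 HepG2, Seahorse XF96, maximal OCR post-FCCP. Cpd 125 nM–100 uM final (7 conc), n=3 biological. Kinetic reads every 6 min (3 min mix/3 min measure) over 72 min; fit bidirectional vs DMSO.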

[3] = CCTE_Simmons_MITO_inhib_resp_rate: CCTE's HepG2 Seahorse XF Respirometric Screening Assay at Inhibited Respiratory State [full ETC block], Simmons Lab (AID 2284006); conditions: actives raise or lower the signal
Method in brief: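 OCR read-out in the inhibited phase following rotenone/antimycin A, after compound and FCCP injections, in HepG2 cells. Seven concentrations (125 nM to 100 uM final), three biological replicates, 6-min cycles over 72 min; DMSO baseline.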

[4] = CCTE_Shafer_MEA_acute_spike_number: CCTE's Neural Acute Assay for Total Number of Spikes, Shafer Lab (AID 2284008);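 for AC50: curve fitted for decrease in spike count so AC50 reflects inhibitors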
Method in brief: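 Rat cortical cultures, DIV 13/15, 37 C. 40 min baseline rec, cpd 0.03-40 uM, 40 min post-dose rec. Band-pass 300-5000 Hz, spike threshold 8x rms; % change in spike count per well, DMSO neg ctrl, loss-of-signal fit.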

[5] = CCTE_Shafer_MEA_acute_firing_rate_mean: CCTE's Neural Acute Assay for Mean Firing Rate, Shafer Lab (AID 2284009);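 note: analyzed for loss of signal so actives lower firing rate relative to DMSO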
Method in brief: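 Primary rat cortical neurons on 16-electrode MEA wells were exposed on DIV 13 or 15 to compound (0.03-40 uM). Spike counts per recording time, averaged over electrodes, were compared between 40-min baseline and 40-min post-exposure recordings as percent change.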

[6] = CCTE_Harrill_HTTr_Viability_MCF7: CCTE's 6-hour Cell Viability Assessment for the High-Throughput Transcriptomics (HTTr) Platform, in MCF-7 cells cultured in DMEM + 10% fetal bovine serum, Harrill Lab (AID 2284010)
Method in brief: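 PI exclusion, high-content imaging; 8-pt dilution series, 6 h exposure; bidirectional fit vs DMSO (neg. ctrl/baseline); gain of signal = loss of membrane integrity.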

[7] = CCTE_Harrill_HTTr_Apoptosis_MCF7: CCTE's 6-hour Apoptosis Assessment for the High-Throughput Transcriptomics (HTTr) Platform, in MCF-7 cells cultured in DMEM + 10% fetal bovine serum, Harrill Lab (AID 2284011)
Method in brief: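 Read-out: CellEvent Caspase 3/7 Green signal by high content imaging, gain-of-signal indicating apoptosis. MCF-7 cells, DMEM + 10% FBS, eight-point dilution series, 6 h exposure. Curves fitted bidirectionally relative to DMSO negative control.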

[8] = CCTE_Shafer_MEA_acute_burst_number: CCTE's Neural Acute Assay for Single-Electrode Bursts, Shafer Lab (AID 2284013)
Method in brief: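 Primary rat cortical neurons on 16-electrode MEA wells, DIV 13 or 15, exposed to compound (0.03-40 uM; ≥3 wells); 40-min recordings at 37 C before and after treatment. Burst count expressed as percent change from baseline, DMSO as negative control.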

[9] = CCTE_Shafer_MEA_acute_per_burst_spike_number_mean: CCTE's Neural Acute Assay for Average Number of Spikes Per Burst, Shafer Lab (AID 2284015);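 note: hits are decreases in mean spikes per burst versus baseline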
Method in brief: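 Percent change in mean spikes per single-electrode burst is compared between a 40 min baseline and a 40 min recording with compound (0.03-40 uM). Cultures were rat cortical neurons on MEA plates at DIV 13 or 15, recorded at 37 C, with DMSO as the negative control.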

[10] = CCTE_Shafer_MEA_acute_interburst_interval_mean: CCTE's Neural Acute Assay for Mean Interburst Interval, Shafer Lab (AID 2284016);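 note: percent change of mean interburst interval versus each well's own pre-dose baseline; curves fitted for decrease in interburst interval relative to DMSO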
Method in brief: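 Percent change in mean single-electrode interburst interval was calculated per well from 40 min recordings before and after compound (0.03-40 uM). Recordings were made at 37 C on rat cortical cultures at DIV 13 or 15, with spikes detected at 8x rms threshold.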

[11] = CCTE_Shafer_MEA_acute_burst_percentage_mean: CCTE's Neural Acute Assay for Percentage of Spikes in a Burst, Shafer Lab (AID 2284017);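 for AC50: curve fitted for loss of signal so potency reflects decreased burst percentage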
Method in brief: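 Well-level mean burst percentage from a 40-min recording after compound (0.03-40 uM) expressed as percent change from a 40-min baseline at 37C. Cultures: primary rat cortical neurons on MEA, dosed on DIV 13 or 15; fitted downward relative to DMSO.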

[12] = CCTE_Shafer_MEA_acute_burst_percentage_std: CCTE's Neural Acute Assay for Standard Deviation of Burst Percentage, Shafer Lab (AID 2284018);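 note: fitted in the negative direction so actives lower burst percentage SD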
Method in brief: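 Value is percent change from baseline in the across-electrode SD of spikes-in-bursts percentage, wells with >/= 10 active electrodes. Acute 40-min exposure to 0.03-40 uM on DIV 13 or 15 rat cortical cultures, recorded at 37 C after 40-min baseline.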

[13] = CCTE_Shafer_MEA_acute_per_network_burst_spike_number_mean: CCTE's Neural Acute Assay for Average Number of Spikes in a Network Burst, Shafer Lab (AID 2284019);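 for AC50: curve fitted for loss of signal so actives reduce spikes per network burst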
Method in brief: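 Percent change from baseline in mean spikes per network burst, spikes detected at 8x rms noise. Each compound at 0.03-40 uM in at least three wells of rat cortical cultures, recorded 40 min before and 40 min during exposure.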

[14] = CCTE_Shafer_MEA_acute_per_network_burst_spike_number_std: CCTE's Neural Acute Assay for Standard Deviation of Number of Spikes in a Network Burst, Shafer Lab (AID 2284020);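 note: fitted for decrease in spike-number SD versus DMSO so actives lower it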
Method in brief: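 Endpoint: percent change from 40 min baseline in standard deviation of spikes per network burst, after 40 min compound exposure (0.03-40 uM, 37 C). Cortical rat neurons on MEA at DIV 13 or 15; spikes detected at 8x rms noise, 300-5000 Hz band-pass.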

[15] = CCTE_Shafer_MEA_acute_per_network_burst_electrodes_number_mean: CCTE's Neural Acute Assay for Mean Number of Electrodes in a Network Burst, Shafer Lab (AID 2284021);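 note: curves fitted for decreases only so hits reduce electrodes per burst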
Method in brief: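 Readout: % change in mean electrodes active per network burst, post- vs pre-treatment, each well. Spikes detected at 8x rms noise after 300-5000 Hz band-pass; rat cortical cultures, DIV 13/15, compounds 0.03-40 uM, DMSO baseline.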

[16] = CCTE_Shafer_MEA_acute_network_burst_percentage: CCTE's Neural Acute Assay for Percentage of Network Bursts, Shafer Lab (AID 2284022);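 note: curves fitted for loss so actives lower network burst percentage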;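 for outcome: rat primary cortical neuron networks on multiwell MEA recorded 40 min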
Method in brief: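 Rat cortical cultures, DIV 13/15; 20 min equilibration, 40 min baseline, compound 0.03-40 uM, 40 min recording, 37 C. Spikes: 300-5000 Hz band-pass, threshold 8x rms noise. Readout: % change in network-burst spike fraction; loss direction vs DMSO.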

[17] = CCTE_Shafer_MEA_acute_cross_correlation_area: CCTE's Neural Acute Assay for Area of Cross Correlation, Shafer Lab (AID 2284024);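 note: area under pooled inter-electrode spike cross-correlation near zero lag as percent change from own baseline; curves fitted for loss of cross-correlation area so actives lower synchrony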;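 for outcome: rat primary cortical neuron networks on 48-well MEA at DIV 13 or 15 with 40 min exposure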
Method in brief: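 Rat cortical cultures, DIV 13/15, MEA; spikes detected at 8x rms noise (300-5000 Hz band-pass). Compound 0.03-40 uM, ≥3 wells each. Readout: % change in pooled inter-electrode cross-correlation area vs own baseline; DMSO negative control.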

[18] = CCTE_Shafer_MEA_acute_cross_correlation_HWHM: CCTE's Neural Acute Assay for Cross Correlation at Half Width at Half Maximum, Shafer Lab (AID 2284026);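 note: percent change per well from pre-dose baseline in spike cross-correlogram half width; hits are a decrease in cross-correlogram half width relative to DMSO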;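 for outcome: spontaneous network firing of rat primary cortical neurons on multiwell microelectrode arrays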
Method in brief: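 Read-out: half width at half maximum of action-potential cross-correlogram, percent change versus pre-treatment baseline, fitted in loss direction against DMSO. Rat cortical cultures, DIV 13 or 15, dosed 0.03-40 uM, 40-min recordings at 37 C.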

[19] = target: Estrogen receptor (Homo sapiens) (UniProt P03372); test: CCTE_Deisenroth_AIME_96WELL_LUC_Active: CCTE's 96-well Estrogen Receptor Transactivation Assay with AIME metabolic competence (ERTA luciferase; metabolism positive), Deisenroth Lab (AID 2284023; active = hit-call score of the fitted dose curve at least 0.9, where 1 is the maximum)
Estrogen receptor (Homo sapiens), sequence (P03372 whole entry, looked up): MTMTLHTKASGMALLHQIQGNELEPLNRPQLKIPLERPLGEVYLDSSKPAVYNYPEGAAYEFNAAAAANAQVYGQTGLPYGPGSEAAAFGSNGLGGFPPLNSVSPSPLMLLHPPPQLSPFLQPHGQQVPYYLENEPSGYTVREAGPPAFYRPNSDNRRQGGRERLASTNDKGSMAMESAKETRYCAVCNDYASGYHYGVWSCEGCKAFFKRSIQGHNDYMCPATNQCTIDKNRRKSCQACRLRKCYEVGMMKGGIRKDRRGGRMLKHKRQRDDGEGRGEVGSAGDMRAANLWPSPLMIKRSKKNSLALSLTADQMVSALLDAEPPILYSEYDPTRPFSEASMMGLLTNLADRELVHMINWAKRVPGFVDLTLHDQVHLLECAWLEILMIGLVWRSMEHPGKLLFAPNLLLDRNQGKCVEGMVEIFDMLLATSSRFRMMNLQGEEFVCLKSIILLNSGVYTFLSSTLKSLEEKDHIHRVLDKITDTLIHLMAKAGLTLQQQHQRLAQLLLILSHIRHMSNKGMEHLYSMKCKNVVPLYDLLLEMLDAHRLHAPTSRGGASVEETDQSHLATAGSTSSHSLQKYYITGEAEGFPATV
Method in brief: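 Metabolism-positive mode: induced rat hepatic S9 in alginate microspheres conditions test solutions (0.002 - 200 uM, 10 points) for 2 hours. VM7Luc4E2 ER luciferase reporter cells then exposed 24 h; positive-direction fit against 17beta-estradiol, n=4 typical.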

[20] = target: Estrogen receptor (Homo sapiens) (UniProt P03372); test: CCTE_Deisenroth_AIME_96WELL_LUC_Inactive: CCTE's 96-well Estrogen Receptor Transactivation Assay without AIME metabolic competence (ERTA luciferase; metabolism negative), Deisenroth Lab (AID 2284025; active = hit-call score of the fitted dose curve at least 0.9, where 1 is the maximum)
Method in brief: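 Metabolism-negative arm: chemicals (0.002–200 uM, 10 points) incubated 2 h with alginate-water microspheres, then medium moved onto VM7Luc4E2 cells for 24 h luciferase read-out. Positive direction vs 17beta-estradiol; n≥4 experiments.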

Question: Which results are given for CCC(C)(c1ccc(O)cc1)c1ccc(O)cc1?
Answer: AC50 [1]: 16.9 µM (active); AC50 [2]: 25.9 µM (active); outcome [3]: inactive; outcome [4]: inactive; outcome [5]: inactive; outcome [6]: inactive; outcome [7]: inactive; outcome [8]: inactive; outcome [9]: inactive; outcome [10]: inactive; outcome [11]: inactive; outcome [12]: inactive; outcome [13]: inactive; outcome [14]: inactive; outcome [15]: inactive; AC50 [16]: 3.31 µM (active); outcome [17]: inactive; outcome [18]: inactive

Question: Which AC50 [4] does the source give for ClC1=C(Cl)[C@]2(Cl)[C@@H]3[C@@H]4C[C@@H]([C@H]5O[C@@H]45)[C@@H]3[C@@]1(Cl)C2(Cl)Cl here?
Answer: 0.476 µM (active)

Question: What about the AC50 [5] of the same molecule?
Answer: 0.489 µM (active)

Question: And the outcome [6]?
Answer: inactive

Question: What about the outcome [7] of the same molecule?
Answer: inactive

Question: What about the AC50 [8] of the same molecule?
Answer: 0.508 µM (active)

Question: And the AC50 [9]?
Answer: 0.126 µM (active)

Question: And the outcome [10]?
Answer: inactive

Question: And the AC50 [11]?
Answer: 0.0949 µM (active)

Question: And the outcome [12]?
Answer: inactive

Question: What about the AC50 [13] of the same molecule?
Answer: 0.135 µM (active)

Question: And the AC50 [14]?
Answer: 0.338 µM (active)

Question: What about the AC50 [15] of the same molecule?
Answer: 0.116 µM (active)

Question: What about the AC50 [16] of the same molecule?
Answer: 0.192 µM (active)

Question: What about the AC50 [17] of the same molecule?
Answer: 0.318 µM (active)

Question: What about the AC50 [18] of the same molecule?
Answer: 0.323 µM (active)

Question: For CCCN(CCC)N=O, which outcome [4] is on record?
Answer: inactive

Question: What about the outcome [5] of the same molecule?
Answer: inactive

Question: And the outcome [6]?
Answer: inactive

Question: And the outcome [7]?
Answer: inactive

Question: And the outcome [8]?
Answer: inactive

Question: What about the outcome [9] of the same molecule?
Answer: inactive

Question: And the outcome [10]?
Answer: inactive

Question: And the outcome [11]?
Answer: inactive

Question: What about the outcome [12] of the same molecule?
Answer: inactive

Question: What about the outcome [13] of the same molecule?
Answer: inactive

Question: What about the outcome [14] of the same molecule?
Answer: inactive

Question: What about the outcome [15] of the same molecule?
Answer: inactive

Question: And the outcome [16]?
Answer: inactive

Question: What about the outcome [17] of the same molecule?
Answer: inactive

Question: What about the outcome [18] of the same molecule?
Answer: inactive

Question: Which AC50 [1] does the source give for C[C@]12CCC(=O)C=C1CC[C@@H]1[C@@H]2CC[C@]2(C)C(=O)CC[C@@H]12 here?
Answer: 38 µM (active)

Question: And the outcome [2]?
Answer: inactive

Question: And the outcome [3]?
Answer: inactive

Question: Which results are given for COS(=O)(=O)OC?
Answer: outcome [4]: inactive; outcome [5]: inactive; outcome [6]: inactive; outcome [7]: inactive; outcome [8]: inactive; outcome [9]: inactive; outcome [10]: inactive; outcome [11]: inactive; outcome [12]: inactive; outcome [13]: inactive; outcome [14]: inactive; outcome [15]: inactive; outcome [16]: inactive; outcome [17]: inactive; outcome [18]: inactive

Question: What does the source list for CCCCCCCCCc1ccc(O)cc1?
Answer: AC50 [4]: 9.9 µM (active); AC50 [5]: 9.87 µM (active); outcome [6]: inactive; outcome [7]: inactive; outcome [8]: inactive; AC50 [9]: 11.1 µM (active); outcome [10]: inactive; AC50 [11]: 22.5 µM (active); AC50 [12]: 33.7 µM (active); outcome [13]: inactive; AC50 [14]: 9.3 µM (active); AC50 [15]: 20 µM (active); AC50 [16]: 31 µM (active); outcome [17]: inactive; AC50 [18]: 20 µM (active)

Question: Which outcome [2] does the source give for CCC(=O)O[C@H]1CC[C@H]2[C@@H]3CCC4=CC(=O)CC[C@]4(C)[C@H]3CC[C@]12C here?
Answer: inactive

Question: What about the outcome [3] of the same molecule?
Answer: inactive

Question: And the outcome [6]?
Answer: inactive

Question: And the outcome [7]?
Answer: inactive

Question: Which results are given for O=C(NC(=O)c1c(F)cccc1F)Nc1cc(Cl)c(OC(F)(F)C(F)F)c(Cl)c1?
Answer: outcome [4]: inactive; outcome [5]: inactive; outcome [6]: inactive; outcome [7]: inactive; outcome [8]: inactive; outcome [9]: inactive; AC50 [10]: 20 µM (active); outcome [11]: inactive; outcome [12]: inactive; outcome [13]: inactive; outcome [14]: inactive; outcome [15]: inactive; AC50 [16]: 20 µM (active); outcome [17]: inactive; outcome [18]: inactive

Question: Which results are given for c1ccc(-c2ccccc2)cc1?
Answer: outcome [4]: inactive; outcome [5]: inactive; outcome [6]: inactive; outcome [7]: inactive; outcome [8]: inactive; outcome [9]: inactive; outcome [10]: inactive; AC50 [11]: 33.1 µM (active); outcome [12]: inactive; outcome [13]: inactive; outcome [14]: inactive; outcome [15]: inactive; outcome [16]: inactive; AC50 [19]: 77.8 µM (active); outcome [17]: inactive; outcome [20]: inactive; outcome [18]: inactive
